Most compounds without a hit are left out; they make up all but 1.3% or so of the library.
EBV gp42 inh – blocks Epstein-Barr virus glycoprotein 42 binding. AID 1085. inhibition, % (tested at 21.74 µM). Fluorescence polarization binding assay, mP read-out. 220,000 tested, 0.42% active; in the data active = inhibition above about 50%
MEX-5 binding – C. elegans MEX-5 TCR-2 RNA binding activity; activity score (negative = inhibition of binding), % at 10 µM; MEX-5/FITC-TCR2 RNA binding, fluorescence polarization; active compounds read low; AID 1832; 300,000 tested, 0.38% active; Q9XUB2;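 active = inhibition past about -25% in most replicates, and total fluorescence under double the plate's negative control median, limit read from the data; inconclusive = replicates evenly split on the limit, or fluorescence at least double controls; inactive = too little inhibition in most replicates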
GLD-1 RNA inh – GLD-1-TGE RNA interaction inhibition (C. elegans) | 320,000 tested, 0.44% active | purified GLD-1 + fluorescein TGE RNA, fluorescence polarization | inhibition, % at 5.96 µM | Q17339 | AID 2280;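 active = percent inhibition above a per-plate cutoff, the plate mean of test compounds plus 3 SD, cut at about 30% in these data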
Target sequence (Q17339 whole entry, looked up): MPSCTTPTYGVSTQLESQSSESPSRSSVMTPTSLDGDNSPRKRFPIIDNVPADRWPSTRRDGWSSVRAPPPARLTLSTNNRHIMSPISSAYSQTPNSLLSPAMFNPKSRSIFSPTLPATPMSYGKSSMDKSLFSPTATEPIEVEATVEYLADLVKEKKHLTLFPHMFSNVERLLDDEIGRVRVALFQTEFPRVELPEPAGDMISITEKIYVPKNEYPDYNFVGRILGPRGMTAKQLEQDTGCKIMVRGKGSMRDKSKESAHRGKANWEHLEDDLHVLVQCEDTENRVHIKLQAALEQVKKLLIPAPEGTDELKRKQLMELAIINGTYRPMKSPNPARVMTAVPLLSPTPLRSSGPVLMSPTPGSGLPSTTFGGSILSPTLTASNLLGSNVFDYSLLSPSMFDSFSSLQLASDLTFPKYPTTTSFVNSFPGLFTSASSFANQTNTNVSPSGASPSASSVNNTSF
BCLXL inh – inhibitors of human Bcl-xL | inhibition, % at 10.9 µM | GST-Bcl-xL / FITC-Bim BH3 peptide fluorescence polarization | AID 2129 | 320,000 tested, 0.7% active;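 active = inhibition above the mean of all tested compounds plus 3 SD, cutoff set per campaign, cut at about 30% in these data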;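 also: inhibitors lower millipolarization by displacing the labeled peptide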
Target sequence (Q07817 whole entry, looked up): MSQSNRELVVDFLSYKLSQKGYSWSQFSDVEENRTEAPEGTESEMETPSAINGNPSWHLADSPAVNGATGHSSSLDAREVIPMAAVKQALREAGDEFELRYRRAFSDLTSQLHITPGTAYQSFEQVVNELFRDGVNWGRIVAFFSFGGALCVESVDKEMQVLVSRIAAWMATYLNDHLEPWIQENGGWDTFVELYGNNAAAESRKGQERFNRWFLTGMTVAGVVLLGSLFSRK
E coli Lon inh – inhibits E. coli Lon protease. purified E. coli Lon protease, fluorescence polarization. inhibition, % at 7.94 µM. 360,000 tested, 0.42% active; in the data active = inhibition above about 13%, passing the limit was not always enough
Of the large screens only hits and unclear results are named; the others gave an inactive call.

Cc1cc(C)cc(NCCC#N)c1	none
C/C(=N\NC(=O)c1cc(O)cc(O)c1)c1ccc(NC(=O)Cc2ccccc2)cc1	BCLXL inh 32.1 (no result: EBV gp42 inh)
COC(=O)c1ccccc1NCc1cc(=O)oc2cc(O)c(O)cc12	MEX-5 binding -28 (no result: EBV gp42 inh)
NS(=O)(=O)c1ccc(-c2ccc(/C=C3\NC(=S)NC3=O)o2)cc1	MEX-5 binding -65 (no result: EBV gp42 inh)
Cc1ccc(S(=O)(=O)N2CCOCC2)cc1NS(=O)(=O)c1ccc(F)c(F)c1	none (no result: EBV gp42 inh, MEX-5 binding)
Cc1ccc(/C=C/C2=Cc3c(sc(NC(=O)CSc4n[nH]c(N)n4)c3C#N)C(C)(C)C2)o1	EBV gp42 inh 77, GLD-1 RNA inh 37, BCLXL inh 54 (no result: E coli Lon inh)
Cc1ccccc1NC(=O)CN1C(=O)S/C(=C\c2ccc(-c3cc(C(=O)O)ccc3C)o2)C1=O	MEX-5 binding -54 (no result: GLD-1 RNA inh, BCLXL inh)
Nc1nnnn1/N=C/c1ccccc1Cl	none (no result: EBV gp42 inh, MEX-5 binding, GLD-1 RNA inh, BCLXL inh)
N#Cc1cc2c(=O)n3ccccc3nc2n(-c2ccccc2Cl)c1=O	MEX-5 binding -27
S=c1[nH]c2ccccc2n2c(=S)[nH]nc12	MEX-5 binding -42 (no result: EBV gp42 inh)
Cc1ccc(N=C2NC(=O)S/C2=C\c2ccco2)cc1	none
COC(=O)c1cn(Cc2ccccn2)c(=O)c2ccccc12	none
O=C(O)CSc1cc(NS(=O)(=O)c2ccc(Br)cc2)c2ccccc2c1O	MEX-5 binding -71 (no result: EBV gp42 inh)
CCCC(=O)Nc1ccc2c(c1)c1ccccc1n2CC	none (no result: MEX-5 binding)
CC(=O)Oc1oc(-c2ccccc2)nc1C=Nc1ccc(N(C)C)cc1	MEX-5 binding -33.0
Cc1ccccc1C1C(C#N)=C2N=C(N)c3ccccc3N2C2=C1C(=O)CCC2 (configuration not stated)	none
COc1cc(C)c(CNc2ccc(OC)c(OC)c2)cc1C	BCLXL inh 35.5 (no result: E coli Lon inh)
CSc1ccccc1C(=O)N1CCC2(CC1)CC(=O)c1ccccc1O2	none (no result: EBV gp42 inh)
CC(=O)Nc1nc2n(n1)C(c1ccc(F)cc1)C=C(c1ccccc1)N2 (configuration not stated)	GLD-1 RNA inh 37, BCLXL inh 52
S=C(Nc1cccc2ccccc12)NC1CCCCC1	none
COc1ccc(N2CC(C(=O)Nc3nc4ccc(S(C)(=O)=O)cc4s3)CC2=O)cc1 (configuration not stated)	none (no result: EBV gp42 inh)
CC(NC(=O)c1cc(F)c(F)cc1Cl)C1CC2CCC1C2 (configuration not stated)	BCLXL inh 41 (no result: EBV gp42 inh)
O=C(NC1CCCc2c1cnn2-c1ccc(F)cc1F)c1ccccn1 (configuration not stated)	BCLXL inh 31.2
Brc1ccc(NC2=Nc3ccccc3CC2)cc1	BCLXL inh 41.0
O=C(/C=C/c1ccco1)Nc1cccc2cccnc12	BCLXL inh 51.0
COC(=O)CCC(=O)OC1(C)C(=O)C2=CN(Cc3ccco3)C(c3ccc(OC)cc3)=CC2=C(Br)C1=O (configuration not stated)	MEX-5 binding -37, GLD-1 RNA inh 44, BCLXL inh 52 (no result: EBV gp42 inh, E coli Lon inh)
CNc1cncc(-c2cccc(NS(C)(=O)=O)c2)n1	none (no result: EBV gp42 inh, MEX-5 binding, GLD-1 RNA inh, BCLXL inh)
O=C(O)C(=O)/C(=C\c1cccc2ccccc12)c1ccc2ccccc2n1	MEX-5 binding -40
CCOC(=O)N1CCC(Nc2cc(C)nc3c(-c4ccccc4OC)c(C)nn23)CC1	none
Cc1ccc2c(COC(=O)C3CSC4(C)CCC(=O)N34)cc(=O)oc2c1C (configuration not stated)	none (no result: EBV gp42 inh, MEX-5 binding, BCLXL inh)
CC1(C(=O)NS(=O)(=O)C2CC2)CCCN(C(=O)c2ccco2)C1 (configuration not stated)	none (no result: EBV gp42 inh, MEX-5 binding, GLD-1 RNA inh, BCLXL inh)
COc1ccc(C2=CC(c3ccc(Cl)cc3)n3cnnc3N2)cc1OC (configuration not stated)	EBV gp42 inh 55, GLD-1 RNA inh 44, BCLXL inh 59
COc1ccccc1C1C=C(c2ccc(Cl)cc2)Nc2nc(NS(C)(=O)=O)nn21 (configuration not stated)	GLD-1 RNA inh 70.6, BCLXL inh 66.3 (no result: E coli Lon inh)
CC(=O)Nc1ccc(OS(=O)(=O)c2ccc(Cl)cc2)cc1	none (no result: EBV gp42 inh)
CCC1=NN2C(=N)/C(=C\c3cccn3-c3ccc(Br)cc3)C(=O)N=C2S1	EBV gp42 inh 59 (no result: GLD-1 RNA inh, BCLXL inh)
Cc1ccc([N+](=O)[O-])cc1S(=O)(=O)Nc1ccc(O)c(Sc2ncn[nH]2)c1	MEX-5 binding -40.1 (no result: EBV gp42 inh)
Cc1cccn2c(=O)c3cc(C(=O)N(C)C)n(C)c3nc12	BCLXL inh 32.1
CC1CCC(=O)N(CCC#N)CC1 (configuration not stated)	none (no result: EBV gp42 inh)
O=C(CCl)NCCN1C(=O)S/C(=C\c2cccnc2)C1=O	MEX-5 binding -60
O=Cc1cnc(N2CCCCC2)s1	EBV gp42 inh 111.5
COc1ccc(C2C=C(c3ccccc3)Nc3nc(CCCO)nn32)cc1 (configuration not stated)	none (no result: MEX-5 binding, E coli Lon inh)
O=C(N/N=C/C(Cl)=C\c1ccccc1)c1cnccn1	none
Cc1cccn2c(=O)c3cc(C#N)c(=NC(=O)c4cccs4)n(CC(C)C)c3nc12	none
Cc1nc(N2CCCCC2)c(C#N)c(C)c1[N+](=O)[O-]	none
CC(=O)c1cccc(NC(=O)COC(=O)CCC(=O)c2cccs2)c1	none (no result: EBV gp42 inh, MEX-5 binding, GLD-1 RNA inh, BCLXL inh)
O=C(NCc1ccccc1)c1cc(C2COCCN2C(=O)C2CC2)on1 (configuration not stated)	none (no result: EBV gp42 inh, MEX-5 binding, GLD-1 RNA inh, BCLXL inh)
CCOC(=O)c1[nH]c(C)c(C(=O)OCC(=O)N(C)C2CCS(=O)(=O)C2)c1C (configuration not stated)	none
CC(Sc1nc(-c2ccco2)nc2c1c(=O)n(C)c(=O)n2C)C(=O)O (configuration not stated)	none
COc1ccc(CC(=O)Nc2cc(S(=O)(=O)Nc3ccc(OC)cc3)ccc2OC)cc1	none (no result: EBV gp42 inh, MEX-5 binding, BCLXL inh)
COc1cccc(/C=C2\SC(=S)N(CCCC(=O)NC3=NCCS3)C2=O)c1	MEX-5 binding -33.9 (no result: EBV gp42 inh)
N#C/C(=C\c1ccc([N+](=O)[O-])o1)C(=O)Nc1ccc(F)cc1	BCLXL inh 41.0
COc1ccc(CNc2nc3ccccc3n2C)c(OC)c1	none
O=C(C1CCN(S(=O)(=O)c2ccc(Cl)cc2)CC1)N1CCC1	none (no result: EBV gp42 inh)
